Laboratory results taken from PubChem BioAssay (NCI).
The panel holds about 79,000 compounds, 15% with a hit somewhere; the sample as a whole holds those more often. Activity calls are given as the source filed them. Rule as the data show it: active = growth inhibition above about 70%; inactive = the rest.

Experiments:
[1] = NCI Yeast Anticancer Drug Screen. Data for the rad52 strain (AID 147);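 also: 0% = growth of vehicle-treated control cultures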; conditions: S. cerevisiae rad52 mutant growth inhibition, active compounds read high
Method in brief: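 Measured: yeast growth inhibition. System: strain with a defined DNA damage repair alteration. Reference: vehicle-treated control cultures.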

[2] = NCI Yeast Anticancer Drug Screen. Data for the wt1 strain (AID 149);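 also: 0% = growth of vehicle-treated wt1 cultures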; conditions: S. cerevisiae wt1 strain (SPY 50644) growth inhibition, active compounds read high
Method in brief: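 Vehicle-normalised growth inhibition; strain wt1; compound exposure.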

[3] = NCI Yeast Anticancer Drug Screen. Data for the rad50EPP+ strain (AID 151);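 also: 0% = growth of vehicle-treated control cultures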; conditions: S. cerevisiae rad50 mutant strain, active compounds read high
Method in brief: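 One strain with a rad50 alteration (rad50EPP+) was compound-treated, its growth then compared to that of vehicle controls.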

[4] = NCI Yeast Anticancer Drug Screen. Data for the mgt1 strain (AID 153); conditions: S. cerevisiae mgt1 mutant growth inhibition, active compounds read high
Method in brief: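 After exposure of the mgt1 yeast mutant to compound, growth was measured and reported as inhibition compared with vehicle controls.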

[5] = NCI Yeast Anticancer Drug Screen. Data for the rad50 strain (AID 155);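 also: 0% = growth of vehicle-only cultures of the same strain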; conditions: S. cerevisiae rad50 strain growth inhibition, active compounds read high
Method in brief: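 A DNA repair-deficient yeast mutant serves as the test organism; compound-induced growth inhibition is calculated against vehicle-treated cells.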

[6] = NCI Yeast Anticancer Drug Screen. Data for the mec2-1 strain (AID 157); conditions: S. cerevisiae mec2-1 strain, active compounds read high
Method in brief: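 Test agents were screened against the mec2-1 yeast strain, with defined DNA repair or cell cycle alteration. Growth was scored as inhibition against vehicle-only controls.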

[7] = NCI Yeast Anticancer Drug Screen. Data for the rad14 strain (AID 159);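 also: 0% = growth of vehicle-treated control cultures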; conditions: S. cerevisiae rad14 strain growth inhibition, active compounds read high
Method in brief: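 Vehicle-treated cultures served as the baseline for growth inhibition of a DNA repair-mutant yeast strain exposed to each compound.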

[8] = NCI Yeast Anticancer Drug Screen. Data for the sgs1 mgt1 strain (AID 161);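 also: 0% = growth of cultures given vehicle only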; conditions: S. cerevisiae sgs1 mgt1 strain, active compounds read high
Method in brief: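 Genetically altered yeast, compound exposure, growth inhibition relative to vehicle.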

[9] = NCI Yeast Anticancer Drug Screen. Data for the CLN2oe strain (AID 163);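 also: 0% = growth of vehicle-only control cultures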; conditions: S. cerevisiae CLN2oe strain, active compounds read high
Method in brief: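 Here, growth inhibition in a cell-cycle-altered yeast strain after compound exposure was quantified against vehicle control growth.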

[10] = NCI Yeast Anticancer Drug Screen. Data for the cln2 rad14 strain (AID 165);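 also: 0% = growth equal to vehicle treated cultures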; conditions: S. cerevisiae cln2 rad14 strain, active compounds read high
Method in brief: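 Growth of compound-exposed yeast (cln2 rad14 genotype) measured and expressed as inhibition relative to vehicle.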

[11] = NCI Yeast Anticancer Drug Screen. Data for the bub3 strain (AID 167); conditions: S. cerevisiae bub3 mutant strain, active compounds read high
Method in brief: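 Inhibition values come from growth of compound-treated mutant yeast normalised to vehicle-treated controls.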

[12] = NCI Yeast Anticancer Drug Screen. Data for the wt2 strain (AID 169);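 also: 0% = growth of vehicle-treated yeast cultures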; conditions: S. cerevisiae wt2 strain growth inhibition, active compounds read high
Method in brief: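 Genetically defined yeast strains from a DNA-repair/cell-cycle panel were used. Compound-exposed yeast growth was measured, and the inhibition was calculated relative to vehicle treatment.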

[13] = NCI Yeast Anticancer Drug Screen. Data for the mlh1 strain (AID 171);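 also: 0% = growth of vehicle-treated control cultures of the same strain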; conditions: S. cerevisiae mlh1 strain growth inhibition, active compounds read high
Method in brief: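 Here the genetically defined yeast mutant is grown with each compound, and the extent to which its growth falls below that of vehicle-exposed cells is reported.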

[14] = NCI Yeast Anticancer Drug Screen. Data for the sgs1 strain (AID 173);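 also: 0% = growth of vehicle-only control cultures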; conditions: S. cerevisiae sgs1 mutant, active compounds read high
Method in brief: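 Relative growth inhibition, referenced to vehicle, was determined in a yeast strain with a defined alteration affecting DNA damage repair or cell cycle control after compound exposure.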

[15] = NCI Yeast Anticancer Drug Screen. Data for the mlh1 rad18 strain (AID 175); conditions: S. cerevisiae mlh1 rad18 strain growth inhibition, active compounds read high
Method in brief: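 In this whole-cell yeast screen, a strain with altered DNA damage repair is challenged with compound, and its growth is measured against matched vehicle-treated controls.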

[16] = NCI Yeast Anticancer Drug Screen. Data for the rad18 strain (AID 177); conditions: S. cerevisiae rad18 mutant growth inhibition, active compounds read high
Method in brief: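 Screen uses a yeast strain with a defined lesion in DNA damage repair; compound effect is read as loss of growth compared to untreated vehicle cultures.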

[17] = at 5.0 µM (retest, dose inferred, filed as 0.5)
[18] = at 50.0 µM (retest, dose inferred, filed as 5.0)

Measured: growth inhibition

CC(=O)SCCC[Si](C)(C)CCCSC(C)=O
active: [8]; at 50.0 µM 70.8%
inactive: [1]; at 1.2 µM -1% | [1]; at 3.7 µM 2% | [1]; at 11.0 µM 7% | [1]; at 33.0 µM 28% | [1]; at 100.0 µM 53% | [2]; at 1.2 µM -3% | [2]; at 3.7 µM -5% | [2]; at 11.0 µM -7% | [2]; at 33.0 µM 4% | [2]; at 100.0 µM 31% | [3]; at 1.2 µM -3% | [3]; at 3.7 µM 2% | [3]; at 11.0 µM 12% | [3]; at 33.0 µM 11% | [3]; at 100.0 µM 20% | [4]; at 1.2 µM -4% | [4]; at 3.7 µM -4% | [4]; at 11.0 µM -5% | [4]; at 33.0 µM 7% | [4]; at 100.0 µM 39% | [5]; at 1.2 µM 1% | [5]; at 3.7 µM 2% | [5]; [17] -1% | [5]; at 11.0 µM 5% | [5]; at 33.0 µM 21% | [5]; [18] 51% | [5]; at 50.0 µM 55.2% | [5]; at 100.0 µM 44% | [6]; at 1.2 µM -3% | [6]; at 3.7 µM -3% | [6]; [17] -2% | [6]; at 11.0 µM -5% | [6]; at 33.0 µM 3% | [6]; [18] 46% | [6]; at 50.0 µM 53.6% | [6]; at 100.0 µM 35% | [7]; at 1.2 µM -3% | [7]; at 3.7 µM 0% | [7]; at 11.0 µM 0% | [7]; at 33.0 µM 14% | [7]; at 100.0 µM 39% | [8]; [17] 1% | [8]; [18] 63% | [9]; at 1.2 µM -4% | [9]; at 3.7 µM -6% | [9]; at 11.0 µM -7% | [9]; at 33.0 µM 13% | [9]; at 100.0 µM 48% | [10]; [17] -6% | [10]; [18] 54% | [10]; at 50.0 µM 39% | [11]; at 1.2 µM -1% | [11]; at 3.7 µM 3% | [11]; [17] 10% | [11]; at 11.0 µM 3% | [11]; at 33.0 µM 23% | [11]; [18] 61% | [11]; at 50.0 µM 65.7% | [11]; at 100.0 µM 47% | [12]; at 1.2 µM -1% | [12]; at 3.7 µM -9% | [12]; at 11.0 µM -6% | [12]; at 33.0 µM 5% | [12]; at 100.0 µM 33% | [13]; at 1.2 µM -4% | [13]; at 3.7 µM -3% | [13]; at 11.0 µM -2% | [13]; at 33.0 µM 21% | [13]; at 100.0 µM 51% | [14]; at 1.2 µM -2% | [14]; at 3.7 µM 22% | [14]; at 11.0 µM 4% | [14]; at 33.0 µM 29% | [14]; at 100.0 µM 48% | [15]; [17] -2% | [15]; [18] 58% | [15]; at 50.0 µM 64.7% | [16]; at 1.2 µM -5% | [16]; at 3.7 µM 1% | [16]; at 11.0 µM 3% | [16]; at 33.0 µM 19% | [16]; at 100.0 µM 51%

CC(=O)Oc1ccc2c(c1)Cc1cc(N=C3C=CC(=O)O3)ccc1-2
active: [1]; at 11.0 µM 98% | [1]; at 33.0 µM 98% | [1]; at 100.0 µM 94% | [2]; at 11.0 µM 96% | [2]; at 33.0 µM 99% | [2]; at 100.0 µM 96% | [3]; at 1.2 µM 78% | [3]; at 3.7 µM 96% | [3]; at 11.0 µM 99% | [3]; at 33.0 µM 98% | [3]; at 100.0 µM 93% | [4]; at 11.0 µM 99% | [4]; at 33.0 µM 99% | [4]; at 100.0 µM 96% | [5]; at 11.0 µM 97% | [5]; at 33.0 µM 98% | [5]; [18] 99% | [5]; at 50.0 µM 99.5% | [5]; at 100.0 µM 92% | [6]; [17] 72% | [6]; at 11.0 µM 98% | [6]; at 33.0 µM 99% | [6]; [18] 99% | [6]; at 50.0 µM 99.4% | [6]; at 100.0 µM 96% | [7]; at 11.0 µM 99% | [7]; at 33.0 µM 99% | [7]; at 100.0 µM 95% | [8]; [18] 99% | [8]; at 50.0 µM 99.6% | [9]; at 11.0 µM 94% | [9]; at 33.0 µM 99% | [9]; at 100.0 µM 95% | [10]; [18] 99% | [10]; at 50.0 µM 98.8% | [11]; at 11.0 µM 95% | [11]; at 33.0 µM 98% | [11]; [18] 98% | [11]; at 50.0 µM 99.7% | [11]; at 100.0 µM 95% | [12]; at 11.0 µM 99% | [12]; at 33.0 µM 99% | [12]; at 100.0 µM 96% | [13]; at 11.0 µM 98% | [13]; at 33.0 µM 99% | [13]; at 100.0 µM 97% | [14]; at 11.0 µM 99% | [14]; at 33.0 µM 99% | [14]; at 100.0 µM 96% | [15]; [18] 99% | [15]; at 50.0 µM 85% | [16]; at 11.0 µM 97% | [16]; at 33.0 µM 98% | [16]; at 100.0 µM 96%
inactive: [1]; at 1.2 µM 14% | [1]; at 3.7 µM 41% | [2]; at 1.2 µM 2% | [2]; at 3.7 µM 24% | [4]; at 1.2 µM 9% | [4]; at 3.7 µM 36% | [5]; at 1.2 µM 9% | [5]; at 3.7 µM 55% | [5]; [17] 43% | [6]; at 1.2 µM 15% | [6]; at 3.7 µM 37% | [7]; at 1.2 µM 16% | [7]; at 3.7 µM 42% | [8]; [17] 64% | [9]; at 1.2 µM 2% | [9]; at 3.7 µM 23% | [10]; [17] 19% | [11]; at 1.2 µM -8% | [11]; at 3.7 µM 13% | [11]; [17] 31% | [12]; at 1.2 µM 3% | [12]; at 3.7 µM 36% | [13]; at 1.2 µM 18% | [13]; at 3.7 µM 51% | [14]; at 1.2 µM 17% | [14]; at 3.7 µM 56% | [15]; [17] 62% | [16]; at 1.2 µM 15% | [16]; at 3.7 µM 50%
